Results published in PubChem BioAssay (EPA / NIEHS).
Where “and” joins values, the source holds several entries; their conditions need not be identical. Equal entries are not always repeated. Results filed as inconclusive are left out. Calls of active or inactive are those of the source. The calls were made as follows, unless noted: active = hit-call score of the fitted dose curve at least 0.9, where 1 is the maximum; inconclusive = response in the unintended direction; inactive = score below 0.9.

Legend:
[1] = read-out: ABC Transporter (ABCB11), ABCB11 (gene 8647); assay: CLD_ABCB11_6hr: CellzDirect (CLD) Gene Expression Assay for ABC Transporter (ABCB11) at 6 hours (AID 2283675);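 also: hits raise ABCB11 mRNA level so AC50 marks induction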
Outline: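 Read-out was ABCB11 mRNA gain of signal by quantitative nuclease protection assay, relative to 0.2% DMSO vehicle, 6 h post-dose. Cells were primary human hepatocytes from two donors, treated across multiple concentrations; phase-contrast cytotoxicity noted yes/no.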

[2] = CLD_ACTIN_6hr: CellzDirect (CLD) Gene Expression Assay for Baseline Control (Actin) at 6 hours (AID 2283676);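 also: active means increased actin mRNA relative to DMSO vehicle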
Outline: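 Baseline actin transcript level measured by qNPA (S1 nuclease protection, chemiluminescence) in human hepatocyte cultures 6 h after chemical exposure; 0.2% DMSO vehicle as reference, cytotoxicity noted from morphology.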

[3] = read-out: Cytochrome P450 2B6 (Homo sapiens) (UniProt P20813); assay: CLD_CYP2B6_6hr: CellzDirect (CLD) Gene Expression Assay for xenobiotic metabolism (CYP2B6) at 6 hours (AID 2283677);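 also: actives raise CYP2B6 transcript above DMSO baseline so AC50 marks an inducer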
Outline: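 CYP2B6 transcript levels, read by chemiluminescent qNPA, were fitted for increase versus DMSO baseline; cultured human liver hepatocytes from two donor preparations were harvested 6 h after exposure to test chemicals at multiple concentrations.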

[4] = CCTE_Padilla_ZF_144hpf_TERATOSCORE: (Legacy) CCTE's 144 Hour Post-fertilization zebrafish Assay Teratoscore, Padilla Lab (AID 2283679; active = hit-call score of the fitted dose curve at least 0.9, where 1 is the maximum; inactive = score below 0.9;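 as to AC50: zebrafish embryos with chorions exposed by immersion from 6-8 hpf to 5 dpf with daily renewal; teratogenicity score from eye scoring of death hatching and malformations at 144 hpf; higher score means more developmental defects relative to DMSO baseline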)
Outline: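 Larvae scored by eye at 144 hpf for death, hatching and malformations after a day in clean Hanks'. Before that, daily-renewed exposure at 80 uM (0.4% DMSO, 26C) from roughly 6-8 hpf through 5 dpf, 4 embryos per chemical.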

[5] = read-out: HMG-CoA synthase (HMGCS2), HMGCS2 (gene 3158); assay: CLD_HMGCS2_6hr: CellzDirect (CLD) Gene Expression Assay for HMG-CoA synthase (HMGCS2) at 6 hours (AID 2283682);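 also: actives raise HMGCS2 transcript above the 0.2% DMSO vehicle baseline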
Outline: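 HMGCS2 transcript induction read by quantitative nuclease protection with chemiluminescence, 6 h after dosing of primary human hepatocytes. Baseline was 0.2% DMSO vehicle; phase-contrast morphology gave a yes/no cytotoxicity annotation.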

[6] = read-out: xenobiotic metabolism (CYP1A2), CYP1A2 (gene 1544); assay: CLD_CYP1A2_24hr: CellzDirect (CLD) Gene Expression Assay for xenobiotic metabolism (CYP1A2) at 24 hours (AID 2283683)
Outline: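 CYP1A2 mRNA induction measured by quantitative nuclease protection (chemiluminescent) in human primary hepatocytes 24 h after multi-concentration chemical dosing with daily fresh solutions. DMSO (0.2%) baseline; positive-direction fitting; morphology-based cytotoxicity noted.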

[7] = read-out: Broad substrate specificity ATP-binding cassette transporter ABCG2 (Homo sapiens) (UniProt Q9UNQ0); assay: CLD_ABCG2_24hr: CellzDirect (CLD) Gene Expression Assay for ABC Transporter (ABCG2) at 24 hours (AID 2283685);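 as to AC50: AC50 is for induction meaning signal gain over DMSO vehicle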
Outline: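 ABCG2 mRNA induction, read as gain of chemiluminescent signal over 0.2% DMSO, was measured by quantitative nuclease protection at 24 h. Cultured human liver hepatocytes were given fresh dosing solutions of test chemicals at several concentrations each day.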

[8] = read-out: Cytochrome P450 2C19 (Homo sapiens) (UniProt P33261); assay: CLD_CYP2C19_24hr: CellzDirect (CLD) Gene Expression Assay for xenobiotic metabolism (CYP2C19) at 24 hours (AID 2283687);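 also: activity means mRNA induction above DMSO vehicle baseline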
Outline: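 CYP2C19 mRNA was quantified by qNPA chemiluminescence after 24 h of daily dosing of cultured human primary hepatocytes from two donors; vehicle was 0.2% DMSO, and increases over DMSO baseline were fitted.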

[9] = read-out: ABC Transporter (ABCB1), ABCB1 (gene 5243); assay: CLD_ABCB1_24hr: CellzDirect (CLD) Gene Expression Assay for ABC Transporter (ABCB1) at 24 hours (AID 2283684)
Outline: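 ABCB1 mRNA induction versus 0.2% DMSO vehicle was read by qNPA chemiluminescence at 24 h. Cultured human hepatocytes from two donor preparations received daily fresh dosing, and phase-contrast cytotoxicity calls were annotated alongside the data.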

[10] = read-out: Cytochrome P450 2B6 (Homo sapiens) (UniProt P20813); assay: CLD_CYP2B6_24hr: CellzDirect (CLD) Gene Expression Assay for xenobiotic metabolism (CYP2B6) at 24 hours (AID 2283686)
Outline: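 qNPA chemiluminescent measurement of mRNA at 24 hours in human primary hepatocyte cultures from two donor preparations, with daily fresh dosing and 0.2% DMSO vehicle as baseline. Morphology-based cytotoxicity flagged yes/no.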

Measured: AC50

Broad substrate specificity ATP-binding cassette transporter ABCG2 (Homo sapiens), sequence (Q9UNQ0 whole entry, looked up): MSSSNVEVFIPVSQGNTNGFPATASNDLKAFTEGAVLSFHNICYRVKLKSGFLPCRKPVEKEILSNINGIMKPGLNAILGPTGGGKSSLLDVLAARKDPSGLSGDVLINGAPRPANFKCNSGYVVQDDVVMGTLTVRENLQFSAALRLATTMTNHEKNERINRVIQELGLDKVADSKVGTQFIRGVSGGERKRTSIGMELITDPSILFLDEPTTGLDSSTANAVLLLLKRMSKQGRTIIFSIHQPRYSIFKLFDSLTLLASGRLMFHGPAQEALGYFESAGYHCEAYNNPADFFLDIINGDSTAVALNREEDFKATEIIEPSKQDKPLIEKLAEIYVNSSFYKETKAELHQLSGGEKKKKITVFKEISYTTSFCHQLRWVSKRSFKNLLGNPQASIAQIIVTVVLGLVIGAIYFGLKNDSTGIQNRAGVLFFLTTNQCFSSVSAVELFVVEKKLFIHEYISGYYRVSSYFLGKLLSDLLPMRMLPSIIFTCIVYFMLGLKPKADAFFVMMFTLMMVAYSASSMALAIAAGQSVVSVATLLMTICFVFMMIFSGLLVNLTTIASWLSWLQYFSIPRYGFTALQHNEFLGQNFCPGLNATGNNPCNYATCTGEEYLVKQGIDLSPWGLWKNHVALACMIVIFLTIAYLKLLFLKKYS
Cytochrome P450 2C19 (Homo sapiens), sequence (P33261 whole entry, looked up): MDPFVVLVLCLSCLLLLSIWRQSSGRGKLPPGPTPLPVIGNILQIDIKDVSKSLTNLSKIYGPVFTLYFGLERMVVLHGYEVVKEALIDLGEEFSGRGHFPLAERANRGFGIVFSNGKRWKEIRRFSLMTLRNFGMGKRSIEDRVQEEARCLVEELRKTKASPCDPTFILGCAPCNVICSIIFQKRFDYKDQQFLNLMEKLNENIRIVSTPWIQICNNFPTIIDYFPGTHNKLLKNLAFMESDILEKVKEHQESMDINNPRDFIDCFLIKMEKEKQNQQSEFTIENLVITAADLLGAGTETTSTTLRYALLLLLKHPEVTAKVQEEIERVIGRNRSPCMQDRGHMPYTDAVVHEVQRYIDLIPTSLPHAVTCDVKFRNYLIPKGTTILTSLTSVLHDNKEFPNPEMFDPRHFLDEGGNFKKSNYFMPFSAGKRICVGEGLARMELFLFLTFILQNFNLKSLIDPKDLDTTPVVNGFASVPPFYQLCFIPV

COP(=O)(OC)OC=C(Cl)Cl
inactive: [1] | [2] | [5] | [6] | [7] | [8]
active: [3] 1.89 µM | [4] 53.8 µM

CNC(=O)CSP(=S)(OC)OC
active: [3] 3.11 µM
inactive: [1] | [2] | [4] | [5] | [6] | [8]

Clc1ccccc1-c1nnc(-c2ccccc2Cl)nn1
active: [3] 0.0004 µM | [6] 4.38 µM
inactive: [1] | [2] | [4] | [5] | [9] | [7] | [8]

C[C@H]1[C@H](c2ccc(Cl)cc2)SC(=O)N1C(=O)NC1CCCCC1
active: [3] 3.09 µM | [6] 5.84 µM | [10] 2.58 µM
inactive: [1] | [2] | [4] | [7]

O=C(NC(=O)c1c(F)cccc1F)Nc1ccc(OC(F)(F)C(F)OC(F)(F)F)c(Cl)c1 (stereo not drawn)
inactive: [1] | [2] | [3] | [4] | [7]

O=C(Nc1ccccc1)Nc1cnns1
inactive: [1] | [2] | [4] | [5]
active: [6] 6.13 µM

COC(=O)c1ccccc1S(=O)(=O)NC(=O)Nc1nc(C)nc(OC)n1
inactive: [1] | [2] | [3] | [4] | [9] | [7] | [8]
active: [5] 11.7 nM | [6] 3.08 µM

Oc1cc(Cl)ccc1Oc1ccc(Cl)cc1Cl
active: [4] 1.48 µM and 4.99 µM and 1.9 µM
inactive: [1] | [3] | [5] | [6]

N#CN
inactive: [1] | [2] | [4] | [5] | [6] | [7] | [8]

CCOCN(C(=O)CCl)c1c(C)cccc1CC
active: [3] 1.66 µM | [4] 15.5 µM | [6] 0.333 µM
inactive: [1] | [2] | [5] | [7]

CCC(C)(NC(=O)c1cc(Cl)c(C)c(Cl)c1)C(=O)CCl (stereo not drawn)
inactive: [1] | [2] | [6] | [8]
active: [3] 3.17 µM | [4] 5.78 µM

COC(=O)c1ccccc1CS(=O)(=O)NC(=O)Nc1nc(OC)cc(OC)n1
active: [6] 20 µM
inactive: [1] | [2] | [4] | [5] | [8]

O=S(=O)(O)C(F)(F)C(F)(F)C(F)(F)C(F)(F)C(F)(F)C(F)(F)C(F)(F)C(F)(F)F
inactive: [1] | [2] | [3] | [6] | [7] | [8]
active: [4] 23.8 µM and 45.6 µM and 7.44 µM | [5] 3970 nM

[2H]C1([2H])[n+]2ccccc2-c2cccc[n+]2C1([2H])[2H]
inactive: [1] | [2] | [4] | [5] | [6] | [7] | [8]

CC[C@H](C)[C@H]1O[C@]2(C=C[C@@H]1C)C[C@@H]1C[C@@H](C/C=C(\C)[C@@H](O[C@H]3C[C@H](OC)[C@@H](O[C@H]4C[C@H](OC)[C@@H](O)[C@H](C)O4)[C@H](C)O3)[C@@H](C)/C=C/C=C3\CO[C@@H]4[C@H](O)C(C)=C[C@@H](C(=O)O1)[C@]34O)O2 (tested in a mixture with another compound)
active: [1] 332 nM | [4] 0.0449 µM | [7] 4.64 µM
inactive: [2] | [3] | [5] | [6] | [8]

O=S1OCC2C(CO1)C1(Cl)C(Cl)=C(Cl)C2(Cl)C1(Cl)Cl (stereo not drawn)
active: [3] 1.24 µM | [4] 3.4 µM
inactive: [1] | [2] | [5] | [7] | [8]

O=C(O)C(F)(F)C(F)(F)C(F)(F)C(F)(F)C(F)(F)C(F)(F)C(F)(F)F
inactive: [1] | [2] | [3] | [4] | [5] | [6] | [7]

CNC(=O)Oc1cccc(N=CN(C)C)c1
inactive: [1] | [2] | [3] | [4] | [5] | [6] | [8]

CNC(=O)/C=C(\C)OP(=O)(OC)OC
inactive: [1] | [3] | [4] | [5] | [6]

CC1(c2ccc(Oc3ccccc3)cc2)OC(=O)N(Nc2ccccc2)C1=O (stereo not drawn)
inactive: [1] | [2] | [5] | [6]
active: [3] 1.88 µM | [4] 0.172 µM

CCCN(CCC)c1c([N+](=O)[O-])cc(C(F)(F)F)cc1[N+](=O)[O-]
inactive: [1] | [2] | [7]
active: [3] 1.27 µM | [4] 0.601 µM | [6] 5.03 µM | [10] 2.06 µM

CCC(C)(C)C(=O)OC1=C(c2ccc(Cl)cc2Cl)C(=O)OC12CCCCC2
inactive: [1] | [2] | [3] | [6] | [7]
active: [4] 1.89 µM

OCCOc1ccccc1
inactive: [1] | [2] | [3] | [4] | [5] | [6] | [7] | [8]

CCN(CC)C(=O)SCc1ccc(Cl)cc1
inactive: [1] | [2] | [5] | [6] | [7] | [8]
active: [3] 1.84 µM | [4] 23.4 µM | [10] 3.93 µM

CC(C)(C)C(O)C(Oc1ccc(Cl)cc1)n1cncn1 (stereo not drawn)
active: [3] 0.656 µM | [4] 52.6 µM and 46.6 µM and 57.3 µM | [6] 2.95 µM
inactive: [1] | [2] | [5] | [7] | [8]

CCCN(CCOc1c(Cl)cc(Cl)cc1Cl)C(=O)n1ccnc1
inactive: [1] | [2] | [5] | [7]
active: [3] 0.702 µM | [4] 5.63 µM | [6] 0.378 µM

CC(C)OC(=O)Nc1cccc(Cl)c1
active: [10] 7.72 µM

ClC1C(Cl)C(Cl)C(Cl)C(Cl)C1Cl (stereo not drawn)
active: [10] 1.39 µM
